In all, about 39,000 compounds went through this assay and about 3,300 (8.5%) were called active. This excerpt belongs to a sample that is enriched for actives.
The compounds below were run on HepG2 (assay: cytotoxicity call (relative viability < 0.9)). Conditions: 10 µM.

Row | SMILES | cytotoxicity call
1 | CC(C)NC(=O)Nc1ccc2c(c1)CC(=O)N([C@@H](C)CO)C[C@@H](C)[C@@H](CN(C)C(=O)Nc1ccc3c(c1)OCO3)O2 | inactive
2 | Cn1cnc(CCNC(=O)C[C@H]2CC[C@@H]3[C@H](COC[C@@H](O)CN3C(=O)C3CC3)O2)c1 | inactive
3 | C[C@H](CO)N1C[C@H](C)[C@H](CN(C)C(=O)Nc2ccc(C(F)(F)F)cc2)Oc2c(NC(=O)Nc3ccccc3)cccc2C1=O | inactive
4 | NS(=O)(=O)c1ccc(O)c([N+](=O)[O-])c1 | inactive
5 | Cc1noc(C)c1NC(=O)N(C)C[C@H]1Oc2c(NC(=O)C3CC3)cccc2C(=O)N([C@H](C)CO)C[C@H]1C | inactive
6 | C[C@H](CO)N1C[C@H](C)[C@@H](CN(C)C(=O)Nc2ccccc2)Oc2c(NS(=O)(=O)c3cn(C)cn3)cccc2C1=O | inactive
7 | Cc1noc(C)c1S(=O)(=O)Nc1ccc2c(c1)C(=O)N([C@@H](C)CO)C[C@H](C)[C@@H](CN(C)Cc1ccccc1)OCCCC[C@@H](C)O2 | inactive
8 | COc1ccc(NC(=O)N(C)C[C@H]2OCCCC[C@@H](C)Oc3ccc(NS(=O)(=O)c4ccc(F)cc4)cc3C(=O)N([C@@H](C)CO)C[C@@H]2C)cc1 | inactive
9 | C[C@@H]1CCCCO[C@H](CN(C)Cc2ccc(C(=O)O)cc2)[C@H](C)CN([C@@H](C)CO)C(=O)c2cc(NC(=O)Nc3ccccc3)ccc2O1 | inactive
10 | C[C@@H]1CN([C@H](C)CO)C(=O)c2cccc(NS(=O)(=O)c3ccccc3)c2O[C@@H]1CN(C)S(=O)(=O)c1ccccc1 | inactive
11 | O=C(C[C@@H]1C=C[C@H](NC(=O)CN2CCOCC2)[C@H](CO)O1)NC1CCCCC1 | inactive
12 | C[C@@H]1CCCCO[C@H](CN(C)Cc2ccc(C(F)(F)F)cc2)[C@@H](C)CN([C@@H](C)CO)C(=O)c2cc(NC(=O)c3ccncc3)ccc2O1 | inactive
13 | C[C@@H]1CCCCO[C@H](CN(C)C(=O)C2CCCCC2)[C@H](C)CN([C@H](C)CO)C(=O)c2cc(NS(=O)(=O)c3cccs3)ccc2O1 | inactive
14 | C=CCC[C@H](Cc1ccc(F)cc1)C(=O)OC[C@@H](Cc1c[nH]c2ccccc12)NC(=O)[C@@H](CC=C)CC(=O)N(CCO)Cc1ccccc1 | active
15 | COc1ccc(NC(=O)N2CCCCN3[C@H](COCCN(C)C)[C@H](c4ccc(C#Cc5ccccc5)cc4)[C@@H]3C2)cc1 | active
16 | O=C(C[C@@H]1C[C@@H]2c3cc(NC(=O)c4ccc5c(c4)OCO5)ccc3O[C@@H]2[C@H](CO)O1)NCc1ccc(Oc2ccccc2)cc1 | active
17 | COc1ccc(NC(=O)Nc2cccc3c2O[C@@H](CN(C)CC2CCCCC2)[C@@H](C)CN([C@@H](C)CO)C3=O)cc1 | inactive
18 | COc1cccc(-c2cnc3c(c2)C(=O)N([C@H](C)CO)C[C@H](C)[C@H](CN(C)S(=O)(=O)c2ccccc2)O3)c1 | active
19 | C[C@@H]1CCCCO[C@H](CN(C)S(=O)(=O)c2ccccc2)[C@@H](C)CN([C@H](C)CO)C(=O)c2cc(NC(=O)c3ccccc3)ccc2O1 | inactive
20 | C[C@@H]1CCCCO[C@H](CN(C)S(=O)(=O)c2ccc(Cl)cc2)[C@H](C)CN([C@@H](C)CO)C(=O)c2cc(NS(=O)(=O)c3ccccc3)ccc2O1 | inactive
21 | C[C@@H]1CCCCO[C@@H](CN(C)CC2CCCCC2)[C@H](C)CN([C@@H](C)CO)C(=O)c2cc(NC(=O)Nc3ccc(F)cc3)ccc2O1 | active

Row | SMILES | cytotoxicity call
22 | C[C@@H]1CCCCO[C@H](CN(C)Cc2ccc(Cl)c(Cl)c2)[C@@H](C)CN([C@@H](C)CO)C(=O)c2cc(NS(=O)(=O)c3ccc(Cl)cc3)ccc2O1 | active
23 | C[C@@H]1CCCCO[C@@H](CN(C)Cc2ccc(C(F)(F)F)cc2)[C@H](C)CN([C@@H](C)CO)C(=O)c2cc(NS(=O)(=O)c3ccc(Cl)cc3)ccc2O1 | active
24 | C[C@H]1CN([C@@H](C)CO)C(=O)c2cc(NC(=O)Cn3cnnn3)ccc2O[C@H]1CN(C)S(=O)(=O)c1cccs1 | inactive
25 | CC(C)CC#Cc1ccc2c(c1)O[C@@H](CN(C)S(=O)(=O)c1ccc(F)cc1)[C@H](C)CN([C@H](C)CO)S2(=O)=O | inactive
26 | C[C@H]1CCCCO[C@H](CN(C)Cc2ccc3c(c2)OCO3)[C@@H](C)CN([C@@H](C)CO)C(=O)c2cc(NC(=O)C3CCCCC3)ccc2O1 | inactive
27 | CNC(=O)c1c(F)cccc1Nc1nc(Nc2cc3c(cc2OC)CCN3C(=O)CN(C)C)nc2[nH]ccc12 | active
28 | CN1CCN(C(=O)C[C@H]2CC[C@H]3[C@@H](COC[C@H](O)CN3C(=O)Nc3ccc4c(c3)OCO4)O2)CC1 | inactive
29 | O=C1OCC=C[C@H]2O[C@@]34C=CCN(c5ccc(Cl)cc5)C(=O)[C@H]3N(CCCCCCO)C(=O)[C@@H]4[C@@H]12 | inactive
30 | C[C@@H]1CCCCO[C@H](CN(C)Cc2ccc(Cl)c(Cl)c2)[C@H](C)CN([C@H](C)CO)C(=O)c2cc(NS(=O)(=O)c3cccs3)ccc2O1 | inactive
31 | COc1ccc(NC(=O)Nc2ccc3c(c2)C(=O)N([C@H](C)CO)C[C@@H](C)[C@H](CN(C)C(=O)Nc2ccc4c(c2)OCO4)OCCCC[C@@H](C)O3)cc1 | inactive
32 | C[C@@H]1CCCCO[C@H](CN(C)Cc2ccc3c(c2)OCO3)[C@H](C)CN([C@H](C)CO)C(=O)c2cc(NC(=O)c3ccccc3)ccc2O1 | inactive
33 | O=C(C[C@H]1C=C[C@@H](NS(=O)(=O)c2ccc(F)cc2)[C@@H](CO)O1)NCc1ccc(Cl)c(Cl)c1 | inactive
34 | Cc1noc(C)c1S(=O)(=O)N(C)C[C@@H]1OCCCC[C@H](C)Oc2ccc(NC(=O)Nc3ccc(C(F)(F)F)cc3)cc2C(=O)N([C@H](C)CO)C[C@@H]1C | active
35 | C[C@@H]1CCCCO[C@@H](CN(C)S(=O)(=O)c2ccc(Cl)cc2)[C@H](C)CN([C@@H](C)CO)C(=O)c2cc(NS(=O)(=O)c3cccs3)ccc2O1 | active
36 | C[C@@H]1CN([C@H](C)CO)S(=O)(=O)c2ccc(C#Cc3cccc(F)c3)cc2O[C@H]1CN(C)S(=O)(=O)c1cn(C)cn1 | inactive
37 | CCOC(=O)c1cc2c(c(-c3ccccc3)n1)[C@@H](CCO[Si](C)(C)C(C)(C)C)N(S(=O)(=O)C(C)(C)C)C2 | inactive
38 | COc1ccc(CN(C)C[C@H]2OCCCC[C@@H](C)Oc3ccc(NC(=O)NC4CCCCC4)cc3C(=O)N([C@@H](C)CO)C[C@@H]2C)cc1 | inactive
39 | Cc1ccc(S(=O)(=O)Nc2ccc3c(c2)C(=O)N([C@H](C)CO)C[C@H](C)[C@H](CN(C)C(=O)Nc2ccc(C(F)(F)F)cc2)OCCCC[C@H](C)O3)cc1 | active
40 | O=C1CN(S(=O)(=O)Cc2ccccc2)C[C@H]2[C@H](c3ccc(C#Cc4cccc(F)c4)cc3)[C@@H](CO)N12 | active
41 | Cc1noc(C)c1NC(=O)Nc1ccc2c(c1)C(=O)N([C@H](C)CO)C[C@H](C)[C@@H](CN(C)S(=O)(=O)c1ccccc1)O2 | inactive

— the antibiotic and cytotoxicity screens of Wong et al. (2023)
